The nature of assay [1]: qHTS assay to identify small molecule agonists of the estrogen receptor alpha (ER-alpha) signaling pathway in the presence of an antagonist - cell viability counter screen (AID 1259386).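 Further: series mostly up to about 92 µM; cells exposed to compounds for 22 h at 37 °C before the viability read; nearly all actives have a fitted effect of over 30% in size.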 In outline:
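Read-out: CellTiter-Fluor fluorescence after 1hr reagent incubation, measured in the same wells as the luciferase readout. VM7Luc4E2 cells were exposed to 15 compound concentrations with 10.0nM ICI-182,780 for 22hr at 37C.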
In general terms: In qHTS, concentration-response curves come from the screen itself.

Assay [2] deals with Progesterone receptor (Homo sapiens) (UniProt P06401). In words: qHTS assay to identify small molecule agonists of the progesterone receptor (PR) signaling pathway (AID 1346784; calls by dose curve; further: nearly all actives have a fitted effect of over 30% in size). The essentials:
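PR-UAS-bla HEK 293T cells carrying a UAS-driven beta-lactamase reporter were seeded in medium with 2% charcoal-stripped FBS, preincubated 6 hr at 37C, then exposed to compounds in DMSO for 16 hr; agonism was read by LiveBLAzer B/G FRET fluorescence.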

Assay [3] shares this target. In words: qHTS assay to identify small molecule antagonists of the progesterone receptor (PR) signaling pathway (AID 1346795; active means well fitted inhibition curve with a large enough effect in the signal ratio in the repeat runs, not every such curve was filed as active; the % refers to the signal ratio). In outline:
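PR-UAS-bla HEK293T cells carrying a UAS-driven beta-lactamase reporter were plated in medium with 2% charcoal-stripped FBS and rested 6 hr at 37C. Compounds were added with 1 nM R5020 (final) for 16 hr, then FRET substrate loaded 2 hr at room temperature.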

A short description of assay [4]: qHTS assay to identify small molecule agonists of the progesterone receptor (PR) signaling pathway - cell viability counter screen (AID 1346799; calls by dose curve; further: nearly all actives have a fitted effect of over 45% in size). The essentials: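 PR-UAS-bla HEK293T cells, 3,000 per well in medium with 2% charcoal-stripped FBS, were preincubated 6 hr at 37C, then exposed to compounds for 16 hr; viability was read as CellTiter-Glo luminescence after 30 min at room temperature.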

A short description of assay [5]: qHTS assay to identify small molecule antagonists of the TGF-beta/Smad signaling pathway - cell viability counter screen (AID 1346824). Further: nearly all actives have a fitted effect of over 50% in size. The essentials:
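Cytotoxicity counter-screen run in the same wells as the beta-lactamase Smad reporter read: CellTiter-Glo luminescence after 30 min at room temperature. HEK 293T SBE-bla cells had 5 hr compound exposure at 37 C with TGF-beta1 (0.25 ng/mL stock).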

Assay [6] is described as follows: qHTS assay to identify small molecule agonists of the TGF-beta/Smad signaling pathway - cell viability counter screen (AID 1346829). Further: top concentration of the series differs between compounds; nearly all actives have a fitted effect of over 45% in size. In outline:
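SBE-bla HEK 293T cells plated overnight, compound exposure 5 hr at 37 C. Viability read in the same wells by CellTiter-Glo luminescence after 30 min at room temperature, following the beta-lactamase read.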

Assay [7] can be described thus: qHTS assay to identify small molecule agonists of the TGF-beta/Smad signaling pathway (AID 1346859; active means well fitted activation curve with a large enough effect in the signal ratio in the repeat runs, not every such curve was filed as active; the % refers to the signal ratio; further: series mostly up to about 77 µM). The essentials:
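HEK 293T cells stably carrying a beta-lactamase reporter driven by the Smad binding element were seeded overnight, exposed to DMSO-dissolved compounds for 5 hr at 37 C, 5% CO2, then loaded with FRET substrate for 2 hr at room temperature.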

The target in assay [8] is Thyrotropin-releasing hormone receptor (Homo sapiens) (UniProt P34981). In words: qHTS assay to identify small molecule antagonists of the thyrotropin-releasing hormone receptor (TRHR) signaling pathway (AID 1346877; active means well fitted inhibition curve with a large enough effect in the repeat runs, not every such curve was filed as active; further: series mostly up to about 51 µM). The essentials: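 HEK293/TRHR cells, 18 h, 37 °C; Ca2+ dye 2 h; cpd 5 min RT; TRH 1 nM final; fluorescence read 3 min, 1 s intervals; 15 concs, triplicate.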
Thyrotropin-releasing hormone receptor (Homo sapiens), sequence (P34981 whole entry, looked up): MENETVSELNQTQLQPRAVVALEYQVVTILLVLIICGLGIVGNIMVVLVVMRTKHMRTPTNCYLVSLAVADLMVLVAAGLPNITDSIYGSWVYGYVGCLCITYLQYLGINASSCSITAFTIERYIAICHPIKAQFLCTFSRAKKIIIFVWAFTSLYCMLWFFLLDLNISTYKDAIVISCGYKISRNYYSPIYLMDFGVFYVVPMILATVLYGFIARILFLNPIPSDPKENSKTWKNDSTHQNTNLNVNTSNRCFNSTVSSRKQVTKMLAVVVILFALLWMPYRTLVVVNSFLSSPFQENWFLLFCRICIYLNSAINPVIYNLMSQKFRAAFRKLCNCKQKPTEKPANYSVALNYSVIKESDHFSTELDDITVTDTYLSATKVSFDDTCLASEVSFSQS

The target is the same in assay [9]. In words: qHTS assay to identify small molecule agonists of the thyrotropin-releasing hormone receptor (TRHR) signaling pathway (AID 1346891; calls by dose curve; further: series mostly up to about 58 µM). The essentials: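 TRHR-expressing HEK293 cells were plated 18 h at 37 °C/5% CO2, loaded with calcium dye 2 h at 37 °C, then given compound in DMSO; fluorescence was read kinetically for 3 min at 1 s intervals.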
Assay [10] is described as follows: Human pregnane X receptor (PXR) small molecule agonists, qHTS cell viability counter screen (AID 1346977). Further: nearly all actives have a fitted effect of over 50% in size. The essentials:
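PXR-Luc HepG2 cells in medium with 5% charcoal-stripped FBS were pre-incubated 5hr, then exposed to compounds for 24hr at 37C. Viability was read in the same wells by CellTiter-Fluor fluorescence, reagent added after 23hr with a 1hr incubation.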

A short description of assay [11]: Caspase-3/7 induction in HepG2 cells by small molecules, qHTS assay (AID 1346978). Further: nearly all actives have a fitted effect of over 15% in size. In outline: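 Caspase-3/7 induction was measured by Caspase-Glo 3/7 luminescence (30 min, room temperature) after a 17 hr compound exposure of wild-type HepG2 cells seeded at 2,000 per well and pre-incubated 5 hr.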
Assay [12] can be described thus: Caspase-3/7 induction in CHO-K1 cells by small molecules, qHTS cell viability counter screen (AID 1346979). Further: nearly all actives have a fitted effect of over 35% in size. In outline: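 Wild-type CHO-K1 cells were seeded at 1,500 per well, rested 5hr at 37 C, then exposed to compounds in DMSO. After 16hr, CellTiter-Fluor reagent was added and fluorescence read 1hr later as the viability measure.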
Assay [13] can be described thus: Caspase-3/7 induction in CHO-K1 cells by small molecules, qHTS assay (AID 1346980). Further: nearly all actives have a fitted effect of over 15% in size. The essentials:
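Luminescent Caspase-Glo 3/7 read (30min, room temperature) quantified apoptosis induction. Cells were wild-type CHO-K1, treated with compound for 17hr at 37 C and 5% CO2.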

A short description of assay [14]: Caspase-3/7 induction in HepG2 cells by small molecules, qHTS cell viability counter screen (AID 1346981). Further: series mostly up to about 92 µM; nearly all actives have a fitted effect of over 30% in size. The essentials: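 Fluorescence read-out of live-cell protease activity (CellTiter-Fluor) after 1 hr with reagent. This was measured in the same wells as the caspase-3/7 luminescence, on HepG2 cells exposed to DMSO-dissolved compounds for 16 hr at 37 C.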
In assay [15] the target is Nuclear receptor subfamily 1 group I member 2 (Homo sapiens) (UniProt O75469). In words: Human pregnane X receptor (PXR) small molecule agonists, qHTS assay (AID 1346982). Further: nearly all actives have a fitted effect of over 35% in size. Further: potency means the concentration at half of the fitted maximal effect. The essentials:
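HepG2 PXR-Luc reporter line, 5% charcoal-stripped FBS; 5 hr pre-incubation, compound (DMSO) 24 hr at 37 C/5% CO2; ONE-Glo 30 min RT; luminescence read-out.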

The target of assay [16] is Cytochrome P450 2D6 (Homo sapiens) (UniProt P10635). In words: Cytochrome P450 Family 2 Subfamily D Member 6 (CYP2D6) small molecule antagonists: luciferase reporter qHTS assay (AID 1671196). Further: nearly all actives have a fitted effect of over 50% in size. Further: potency means the concentration at half of the fitted maximal effect. The essentials:
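Luminogenic proluciferin substrate, CYP2D6 enzyme; 10 min RT preincubation with compound, NADPH regeneration system added, 1 h RT. Stop/detection reagent, 20 min RT, luminescence read (RLU). Signal proportional to CYP activity.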
A general note: In a reporter assay the amount or activity of a reporter protein is the signal.

Assay [17] in a line: qHTS assay to identify small molecule antagonists of the progesterone receptor (PR) signaling pathway - cell viability counter screen (AID 1346798). Further: series mostly up to about 92 µM; nearly all actives have a fitted effect of over 50% in size. In outline:
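PR-UAS-bla HEK293T cells in medium with 2% charcoal-stripped FBS were treated with compounds plus R5020 for 16 hr at 37C. Cell viability was then read by CellTiter-Glo luminescence after 30 min at room temperature in the same wells.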

Assay [18] has as its target Nuclear receptor subfamily 1 group I member 2 (Rattus norvegicus) (UniProt Q9R1A7). In words: Rat pregnane X receptor (rPXR) activation by small molecules, qHTS assay (AID 1346983). Further: nearly all actives have a fitted effect of over 20% in size. The following applies: rPXR luciferase reporter cells, One-Glo luminescence, 24 h; stronger effect = higher value. The essentials: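 Luminescent readout (One-Glo luciferase, 30 min room temperature) followed 24 hr compound treatment at 37 C of rPXR cells plated 2,000 per well and preincubated 5hr; qHTS format with compounds delivered in DMSO.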

For assay [19], the target named is Nuclear receptor subfamily 1 group I member 2 (Homo sapiens) (UniProt O75469). In words: CYP3A4 induction through human pregnane X receptor (PXR) by small molecules, qHTS assay (AID 1346984). Further: nearly all actives have a fitted effect of over 40% in size. The essentials:
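HepG2-derived DPX-2 line carrying PXR plus a CYP3A4-promoter luciferase reporter; cells plated 5 hr, compound-exposed 24 hr at 37C. CYP3A4 activity probed with 3uM (final) Luciferin-IPA for 3hr, then luciferase read after One-Glo.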

Assay [20] has the same target. In words: Human pregnane X receptor (PXR) activation by small molecules, qHTS assay (AID 1346985). Further: nearly all actives have a fitted effect of over 40% in size. The essentials: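 DPX-2 cells (HepG2 co-transfected with a PXR response element and a CYP3A4-promoter luciferase construct) were seeded at 2,000 per well, rested 5 hr at 37C, then exposed to DMSO-dissolved compounds for 24 hr. Activation was read as luciferase luminescence.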

Where “and” joins values, the source holds several entries; their conditions need not be identical. Equal entries are not always repeated. Records with an inconclusive call do not appear. A structure can be active in one record and inactive in another. Calls of active or inactive are those of the source. Unless noted, the call rests on the fitted dose curve; in most records, active means well fitted curve in the direction sought with a large enough effect in the repeat runs; inconclusive means weak or mixed curves; inactive means no such curve, though single readings can be large; an effect the other way counts as inactive or inconclusive.
On the % scale 0 is the no-effect control and ±100 the full control effect.

Nuclear receptor subfamily 1 group I member 2 (Homo sapiens), sequence (O75469 whole entry, looked up): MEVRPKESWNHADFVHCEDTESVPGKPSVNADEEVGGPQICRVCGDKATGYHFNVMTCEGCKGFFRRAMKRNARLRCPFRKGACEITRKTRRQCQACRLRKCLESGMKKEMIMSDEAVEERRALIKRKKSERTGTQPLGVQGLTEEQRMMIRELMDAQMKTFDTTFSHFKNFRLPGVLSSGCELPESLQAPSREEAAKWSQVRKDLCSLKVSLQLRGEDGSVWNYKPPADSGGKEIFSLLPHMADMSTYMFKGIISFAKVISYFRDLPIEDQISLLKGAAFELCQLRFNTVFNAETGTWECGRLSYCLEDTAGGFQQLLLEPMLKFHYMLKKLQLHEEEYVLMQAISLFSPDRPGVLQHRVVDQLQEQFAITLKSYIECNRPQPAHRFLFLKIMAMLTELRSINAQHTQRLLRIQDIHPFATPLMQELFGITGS
Progesterone receptor (Homo sapiens), sequence (P06401 whole entry, looked up): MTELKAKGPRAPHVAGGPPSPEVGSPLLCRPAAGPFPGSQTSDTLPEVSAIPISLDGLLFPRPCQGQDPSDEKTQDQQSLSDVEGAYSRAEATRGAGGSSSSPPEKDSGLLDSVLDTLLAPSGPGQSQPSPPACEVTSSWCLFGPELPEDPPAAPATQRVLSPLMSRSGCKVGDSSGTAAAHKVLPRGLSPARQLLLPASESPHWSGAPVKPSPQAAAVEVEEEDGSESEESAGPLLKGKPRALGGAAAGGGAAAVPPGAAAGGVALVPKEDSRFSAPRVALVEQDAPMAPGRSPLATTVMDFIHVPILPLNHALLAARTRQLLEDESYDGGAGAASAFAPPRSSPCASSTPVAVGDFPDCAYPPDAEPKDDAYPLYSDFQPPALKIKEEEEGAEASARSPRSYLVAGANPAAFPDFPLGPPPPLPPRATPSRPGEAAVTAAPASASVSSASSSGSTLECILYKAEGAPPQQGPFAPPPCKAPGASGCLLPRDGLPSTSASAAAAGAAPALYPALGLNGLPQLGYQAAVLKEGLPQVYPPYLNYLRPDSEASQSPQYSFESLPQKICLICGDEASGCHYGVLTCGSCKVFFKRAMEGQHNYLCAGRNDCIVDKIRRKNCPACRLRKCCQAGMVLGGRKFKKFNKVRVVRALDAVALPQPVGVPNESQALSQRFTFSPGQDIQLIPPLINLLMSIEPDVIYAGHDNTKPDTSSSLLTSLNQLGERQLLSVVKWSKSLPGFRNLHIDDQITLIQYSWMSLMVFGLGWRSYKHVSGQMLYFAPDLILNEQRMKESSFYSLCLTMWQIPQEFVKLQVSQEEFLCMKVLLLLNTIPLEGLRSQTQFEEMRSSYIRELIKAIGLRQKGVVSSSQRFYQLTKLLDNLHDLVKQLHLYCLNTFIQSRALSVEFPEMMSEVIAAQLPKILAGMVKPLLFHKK
Cytochrome P450 2D6 (Homo sapiens), sequence (P10635 whole entry, looked up): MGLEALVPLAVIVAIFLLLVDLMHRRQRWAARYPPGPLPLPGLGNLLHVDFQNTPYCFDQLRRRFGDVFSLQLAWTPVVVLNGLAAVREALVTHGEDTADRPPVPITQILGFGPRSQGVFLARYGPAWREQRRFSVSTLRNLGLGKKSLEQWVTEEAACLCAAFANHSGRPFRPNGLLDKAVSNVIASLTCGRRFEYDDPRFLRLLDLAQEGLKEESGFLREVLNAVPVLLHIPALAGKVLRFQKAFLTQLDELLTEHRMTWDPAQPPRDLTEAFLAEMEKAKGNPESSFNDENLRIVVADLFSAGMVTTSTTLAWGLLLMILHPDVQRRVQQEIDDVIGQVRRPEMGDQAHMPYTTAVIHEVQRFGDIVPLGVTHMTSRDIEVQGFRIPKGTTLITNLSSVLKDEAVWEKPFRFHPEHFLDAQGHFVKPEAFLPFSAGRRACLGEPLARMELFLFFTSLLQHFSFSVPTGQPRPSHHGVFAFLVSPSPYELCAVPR
Nuclear receptor subfamily 1 group I member 2 (Rattus norvegicus), sequence (Q9R1A7 whole entry, looked up): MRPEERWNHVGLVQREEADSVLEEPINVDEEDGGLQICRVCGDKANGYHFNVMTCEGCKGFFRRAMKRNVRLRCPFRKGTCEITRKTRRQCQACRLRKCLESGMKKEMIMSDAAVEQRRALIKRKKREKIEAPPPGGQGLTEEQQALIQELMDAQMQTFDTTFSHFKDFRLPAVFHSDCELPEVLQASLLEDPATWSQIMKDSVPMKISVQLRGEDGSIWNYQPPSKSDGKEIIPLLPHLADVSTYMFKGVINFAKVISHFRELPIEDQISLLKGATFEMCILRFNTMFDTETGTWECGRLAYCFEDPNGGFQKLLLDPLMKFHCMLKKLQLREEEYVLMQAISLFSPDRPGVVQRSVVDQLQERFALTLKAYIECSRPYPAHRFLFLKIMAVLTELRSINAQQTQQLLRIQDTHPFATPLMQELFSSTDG

For `C=Cc1ccc(C)cc1`, the Potency entry in [1], in assay [2], in [3], in assay [10], in assay [11] and in [12] was “inactive” throughout. Besides, the Potency entry in assay [14], in assay [15] and in assay [16] was “inactive” each time. The result in [4], in assay [5], in assay [6], in [7], in assay [8] and in assay [9] was inactive. For the same compound, the compound was classed as inactive in [13].

`CC(C)CCCCCCCOC(=O)CCCCC(=O)OCCCCCCCC(C)C`: the Potency entry in assay [1], in [2], in [3], in assay [10], in [11] and in [12] was “inactive” throughout. The Potency entry in [14] and in [16] was “inactive” in each case. For the same compound, the compound was classed as inactive in [17], in [5], in assay [6], in assay [7], in [8] and in assay [9]. Moreover, the call in [13] was inactive. The Potency in assay [15] is 50.4 µM (active) and inactive.

With `OC1C(O)C(O)C(O)C(O)C1O` (stereo not drawn), the Potency result in [1], in assay [2], in assay [3], in [10], in assay [11] and in assay [12] was “inactive” in each case. In addition, the Potency entry in [14], in assay [15], in assay [19] and in [16] was “inactive” in each case. The outcome in assay [17], in assay [4], in [5], in assay [6], in [7] and in [9] was inactive. Besides, the compound was classed as inactive in assay [13] and in assay [20]. In addition, the max activation in [18] was -0.165% (inactive).

In the case of `CCO[Si](CCCN)(OCC)OCC`, the Potency entry in assay [1], in assay [2], in assay [3], in [10], in assay [11] and in assay [12] was “inactive” each time. The Potency entry in [14], in assay [15] and in assay [16] was “inactive” throughout. The compound was called inactive in assay [17], in assay [4], in assay [5], in assay [7], in assay [8] and in [9]. Also, in [13], the call was inactive.

Take `CC1(C)CC(N)CC(C)(CN)C1` (stereo not drawn): the Potency entry in [1], in [2], in assay [3], in [10], in assay [11] and in [12] was “inactive” each time. The Potency result in [14] was “inactive”. Also, the result in assay [17], in assay [4], in assay [5], in [7], in assay [8] and in assay [9] was inactive. In [13], the call was inactive. The Potency was 49.3 µM (active) and 24.3 µM (active) in [15]; 36.1 µM (active) and inactive in assay [16].

With `CC(=O)OCc1ccccc1`, the Potency entry in assay [1], in [2], in assay [3], in [10], in assay [11] and in [12] was “inactive” in each case. The Potency result in assay [14], in assay [15] and in assay [16] was “inactive” each time. Also, the result in assay [17], in assay [4], in [5], in [6], in [7] and in assay [8] was inactive. Further, the compound was classed as inactive in assay [9] and in [13].

Consider `COc1ccc(OC)cc1`, for which the Potency entry in assay [1], in [2], in assay [3], in assay [10], in assay [12] and in [14] was “inactive” in each case. Further, the Potency result in [16] is “inactive”. Besides, the call in assay [4], in assay [5], in assay [6], in assay [7], in [8] and in [9] was inactive. In assay [13], the compound was classed as inactive.

As to `CC(C)OP(=O)(CP(=O)(OC(C)C)OC(C)C)OC(C)C`, the Potency result in assay [1], in assay [2], in [3], in assay [10], in assay [12] and in assay [14] was “inactive” throughout. Also, the Potency entry in [16] was “inactive”. Moreover, the result in [4], in assay [5], in [6], in [7], in assay [9] and in [13] was inactive. The Potency in [15] was 27.3 µM (active) and inactive.

For the origin of these results see PubChem BioAssay (Tox21).
